This is a sample that favours compounds with a hit; in the whole collection about 2.3% have one here.
HBB splice mod: alters splicing of the hemoglobin beta chain; HBB splicing reporter cell assay, activation; EGFP reporter with mutant IVS2-654 intron; response scale: normalised to 500 nM splice-correcting PNA; Potency, µM (doses to about 46.1 µM), for inactives: at the top dose activation, most hits filed as activators; hit rate 0.06% among 65,000; AID 925; further: potency means the concentration at half of the fitted maximal effect; 0% is about no effect
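HeLa cells stably expressing EGFP interrupted by mutant beta-globin intron 2 (IVS2-654), 500/well in 2% FCS. Treated with compound for 2 days at 37C. Splicing correction scored as total well GFP intensity (488 nm excitation, 500-520 nm emission); 500 nM antisense PNA served as control.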
ALOX15B inhib: inhibitors of human 15-lipoxygenase 2 (ALOX15B); O15296; purified 15hLO-2, xylenol orange hydroperoxide absorbance; Potency, µM (series often up to 57.1 µM), without a hit: top-dose activity change, negative = inhibition, actives largely listed as inhibitors; hit rate 0.56% among 110,000; AID 881; further: potency means the concentration at half of the fitted maximal effect; on the % scale 0 is the no-effect control and ±100 the full control effect; nearly all actives have a fitted effect of over 60% in size
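Read-out: hydroperoxide product oxidises ferrous iron, measured as xylenol orange complex via the 573-to-405 nm absorbance ratio after 30 min. Reaction: 50 nM enzyme, 15 min compound preincubation, 45 uM arachidonic acid, 90 min RT, Hepes pH 7.5 with Triton X-100.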
GFP derepression: epigenetic modulators derepressing GFP locus in mouse cells. mouse C127i GFP locus derepression, cytometry, 30 h. Potency, µM (series often up to 46.1 µM), inactives show at the highest dose GFP derepression (activation). hit rate 0.09% among 68,000. AID 597; further: % of control where 0% means no effect
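Derepression screen: silenced CMV-GFP reporter in murine C127i cells, 30 h compound incubation at 37 C, washed cells imaged by laser-scanning cytometer to enumerate GFP-expressing objects of 20 to 120 um.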
Ub-GFP proteasome: proteasome inhibitors stabilizing ubiquitin-GFP reporter. Ubiquitin-GFP reporter cells, proteasome inhibition, GFP fluorescence; response scale: untreated = 0%, 10 µM MG-132 = 100%. Potency, µM (doses to about 45.9 µM), without a hit: top-dose activation (GFP accumulation), actives largely listed as activators. 67,000 tested, under 10 active. AID 526; active means well fitted activation curve with a large enough effect, not every such curve was filed as active; inconclusive means small, poorly fitted or top-dose-only effect, or another doubt; inactive means no such curve, though single readings can be large or run the other way; further: potency means the concentration at half of the fitted maximal effect
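U2OS cells stably expressing ubiquitin(G76V)-GFP, seeded overnight in 0.5% FBS medium, were exposed to compounds (qHTS, 46 uM to 2.9 nM) for 4 hr at 37 °C. GFP-positive cells were counted by laser cytometry (488 ex/515 em), normalized between basal and 10 uM MG-132.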
15-hLO inh: inhibitors of human 15-lipoxygenase (ALOX15). purified 15hLO-1, xylenol orange hydroperoxide absorbance. Potency, µM (titrated, usually from 57.1 µM), inactives show at the top dose activity change, negative = inhibition, actives largely listed as inhibitors. hit rate 1.4% among 74,000; further: potency means the concentration at half of the fitted maximal effect; on the % scale 0 is the no-effect control and ±100 the full control effect; nearly all actives have a fitted effect of over 55% in size
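40 nM 15hLO-1 + cpd, 15 min RT; start w/ 50 uM AA (final), 6 min RT; stop/detect w/ 200 uM XO + 300 uM Fe(II) in 50 mM H2SO4, 30 min; A573/A405. Buffer 25 mM Hepes pH 7.5, 0.01% Triton X-100. No-enzyme wells as negative control.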
Tau filament bind: tau filament binding; P10636; recombinant tau filaments, thioflavin S fluorescence, 15 h; filaments grown with octadecylsulfate alongside compound; Potency, µM (titrated, usually from 57.1 µM), for the others: at the top dose activity change, negative = inhibition; hit rate 2% among 71,000; AID 596;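 further: potency means the concentration at half of the fitted maximal effect; on the % scale 0 is the no-effect control and ±100 the full control effect; actives lower thioflavin S fluorescence by blocking filaments or displacing dye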
Target sequence (P10636 whole entry, looked up): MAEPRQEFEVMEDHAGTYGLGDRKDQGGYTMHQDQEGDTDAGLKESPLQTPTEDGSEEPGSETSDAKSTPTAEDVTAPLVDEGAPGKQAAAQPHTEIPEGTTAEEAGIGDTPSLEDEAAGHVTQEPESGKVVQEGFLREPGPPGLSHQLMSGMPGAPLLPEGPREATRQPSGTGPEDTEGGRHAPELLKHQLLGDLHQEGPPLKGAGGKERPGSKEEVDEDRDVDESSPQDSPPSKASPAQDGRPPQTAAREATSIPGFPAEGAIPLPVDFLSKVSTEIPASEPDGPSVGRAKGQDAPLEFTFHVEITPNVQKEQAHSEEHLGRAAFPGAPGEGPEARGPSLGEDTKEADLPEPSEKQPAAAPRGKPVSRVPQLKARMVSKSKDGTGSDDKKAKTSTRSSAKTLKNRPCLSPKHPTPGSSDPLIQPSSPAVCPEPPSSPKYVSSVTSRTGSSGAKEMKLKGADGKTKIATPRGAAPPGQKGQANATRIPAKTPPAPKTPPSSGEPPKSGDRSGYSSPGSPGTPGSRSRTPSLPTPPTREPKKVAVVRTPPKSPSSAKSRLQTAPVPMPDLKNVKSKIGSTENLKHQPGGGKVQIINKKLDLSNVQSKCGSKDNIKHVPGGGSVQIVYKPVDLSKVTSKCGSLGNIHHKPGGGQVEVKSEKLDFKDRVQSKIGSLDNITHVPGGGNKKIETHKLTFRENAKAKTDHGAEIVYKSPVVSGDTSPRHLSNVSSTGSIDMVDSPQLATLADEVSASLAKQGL
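His-tagged recombinant human tau (exons 2, 3, 10; 1 uM final) fibrillized with 30 uM sodium octadecylsulfate, 15 h at 37 C, in pH 7.4 HEPES buffer with 10 uM thioflavine S and 5 mM DTT. Reduced ThS fluorescence (450/510 nm) marks activity.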
The depositor's hits bear a star; ? = inconclusive; nt = not tested or not shown; [ ] = dose if it differs, or a comment. Unless noted, the call rests on the fitted dose curve; in most records, active means well fitted curve in the direction sought with a large enough effect; inconclusive means small, poorly fitted or top-dose-only effect, or another doubt; inactive means no such curve, though single readings can be large; an effect the other way counts as inactive or inconclusive.

SMILES | HBB splice mod | ALOX15B inhib | GFP derepression | Ub-GFP proteasome | 15-hLO inh | Tau filament bind
Cn1c(=O)c2c(nc(C(=N)SCC(=O)O)n2C)n(C)c1=O | 4%[9.22 µM] | -4%[11.4 µM] | -6%[9.22 µM] | 2%[9.17 µM] | -12%[11.4 µM] | 307%[11.4 µM]
CC(=O)[C@@H]1CC[C@@H]2[C@@H]3CC=C4C[C@H](OS(=O)(=O)O)CC[C@@]4(C)[C@H]3CC[C@]21C | 1% | 3% | -1% | 3% | 6% | 5%
c1cc2c3c(c1)c1c(n3CCNC2)CCCC1 | nt | 54% | -1% | -4% | ? | 32µM*
COCCN1C(=O)c2ccccc2C(C(=O)NCCCN2CCCC2=O)C1c1c[nH]c2ccccc12 (centres undefined) | 2% | nt | -1% | -10% | 25µM* | -8%
Oc1c(C(O)(c2ccccc2)c2ccc3ccccc3c2O)ccc2ccccc12 | 2%[9.22 µM] | -29%[11.4 µM] | -3%[9.22 µM] | 3%[9.17 µM] | -28%[11.4 µM] | 1.3µM*
COc1cccc(-c2nccc(NCCc3c[nH]c4ccc(OC)cc34)n2)c1 | -1% | 31% | 3%[9.22 µM] | 5% | -24% | 25µM*
N[C@@H]1C=CC=C(C(=O)O)C1 | 1% | -4% | 0% | -5% | -7% | 3%
COc1cccc(C(=O)NCC(c2cccnc2)N2CCN(c3ccccc3OC)CC2)c1 (centres undefined) | -1% | nt | nt | 5% | 13µM* | 121%
CCOc1cccc(C(=O)c2ccc(O)c(O)c2O)c1 | nt | ? | nt | nt | 13µM* | nt
Cc1ccc(NC(=O)CN2CC(C)SC2=NC2CCCCC2)cc1 (centres undefined) | 1% | 11% | 1% | -2% | -24% | 13µM*
O=C(O)CCc1ccc(-c2ccc(Br)cc2)n1Cc1ccco1 | 1% | -9% | 0% | -3% | 16µM* | ?
COc1ccccc1N1CCN(S(=O)(=O)c2ccc3c4c(cccc24)C(=O)N3C)CC1 | -1% | 7%[2.29 µM] | 4% | 11% | -6% | 25µM*
O=S(=O)(Nc1ccc(S(=O)(=O)N2CCCCC2)cc1)c1cccs1 | 0% | -7% | 6% | 0% | -1% | 2%
COc1cc([C@@H]2Oc3cc([C@H]4Oc5cc(O)cc(O)c5C(=O)[C@H]4O)ccc3O[C@H]2CO)ccc1O | nt | -29% | 5%[9.22 µM] | 1% | 2µM* | ?
O=C(Nc1ccc(N2CCN(C(=O)c3ccccc3)CC2)cc1)c1ccc(Br)o1 | 0% | -8% | -3% | 6% | -10% | -27%
COc1ccc2c(c1)[C@]1(C)CCC[C@](C)(CO)[C@@H]1CC2 | nt | nt | 0%[9.22 µM] | 4% | nt | -10%
C=C(C)COc1ccc(-c2nc(N)ncc2-c2ccc(OC)cc2)c(O)c1 | 0% | 41% | 5% | -13% | -13% | 13µM*
C/C(=N/O)[C@@H]1C[C@H](CC(=O)O)C1(C)C | 7%[9.22 µM] | -6%[11.4 µM] | -2%[9.22 µM] | -1%[9.17 µM] | -9%[11.4 µM] | 10%[11.4 µM]
CN(Cc1cccc2ccccc12)Cc1cccc2ccccc12 | -1%[9.22 µM] | 2%[11.4 µM] | -6%[9.22 µM] | -1%[9.17 µM] | -6%[11.4 µM] | -6%[11.4 µM]
COC(=O)N1CCC[C@@]2(CCN(C(=O)Nc3ccccc3)C2)C1 | 3% | 0% | 2%[9.22 µM] | -1% | 5% | -2%
N=C(c1ccc2ccccc2c1)c1ccccc1Cc1ccccc1 | 1%[9.22 µM] | -3%[11.4 µM] | -2%[9.22 µM] | -3%[9.17 µM] | 6%[11.4 µM] | -4%[11.4 µM]
COc1cccc(C(=O)Oc2c(CN3CCOCC3)cc(Cl)c3cccnc23)c1 | nt | 38% | nt | nt | nt | nt
CC(=O)c1c(COC(=O)c2cccnc2)nc2ccccc2[n+]1[O-] | 1%[0.369 µM] | 5% | 0% | -2% | 7% | 20µM*
CN1CCN(c2nc3ccccc3nc2C(C#N)C(=O)OC2CCCCC2)CC1 (centres undefined) | 5%[57.5 µM] | 4% | 2% | 6% | -8% | 0.63µM*
Cc1ccc(NC(=O)CC2Nc3ccccc3NC2=O)cc1Cl (centres undefined) | 1%[9.22 µM] | -17% | -2% | 0% | -26% | 20µM*
SMILES | HBB splice mod | ALOX15B inhib | GFP derepression | Ub-GFP proteasome | 15-hLO inh | Tau filament bind
Cn1c(=O)oc2cc(S(=O)(=O)NCCC(=O)N3CCc4ccccc43)ccc21 | 0% | -5% | -2% | 19% | -2% | 16µM*
CC(C)CC(=O)Nc1ccc(N2CCOCC2)cc1 | nt | -2% | nt | nt | nt | nt
Cc1cnc(CNc2ncnc3ccc(-c4ccccc4C(F)(F)F)cc23)cn1 | -1% | 4% | -2%[9.22 µM] | 0% | 5% | 25%
O=C(CSc1nc2ccccc2c(=O)[nH]1)N1CCOCC1 | -1% | 9% | 0% | 5% | 3% | -7%
CCn1c(SCC(=O)c2ccc(Cl)cc2)nnc1-c1cccs1 | nt | 1% | nt | nt | nt | nt
NS(=O)(=O)c1cc2c(cc1Cl)=NC(CCC(=O)O)=NS=2(=O)O | 0%[9.22 µM] | -3%[11.4 µM] | 2%[9.22 µM] | -2%[9.17 µM] | 9%[11.4 µM] | -1%[11.4 µM]
COc1cc(OC)cc([C@H](CNc2ncnc3c2ncn3[C@@H]2O[C@@H](CO)[C@H](O)[C@@H]2O)c2ccccc2C)c1 | 2% | nt | 0% | -2% | nt | -2%
CCCN1C(=O)c2cc(C(=O)O)ccc2C1O (centres undefined) | -1% | -9% | nt | 11% | 20µM* | -13%
CC(=O)C1=C(C)NC(SCC(=O)c2ccccc2)=C(C#N)C1CC(C)C (centres undefined) | -1%[57.5 µM] | ? | -2% | 5% | 4µM* | 22%
CCN(CC)CCNC(=O)CCCCn1c(=S)[nH]c2c([nH]c3ccc(OC)cc32)c1=O | 1% | -29% | 3% | -7% | 13µM* | 45%
COc1ccc(C)cc1N | 0% | -5% | nt | nt | -21% | -1%
O=C(O)Cc1[nH]cnc1C(=O)O | -1%[9.22 µM] | 8%[11.4 µM] | -3%[9.22 µM] | -8%[9.17 µM] | 3%[11.4 µM] | 1%[11.4 µM]
COc1cc(-c2nc3ccccc3s2)ccc1O | nt | -9% | nt | nt | nt | nt
O=C(Nc1ccc(Nc2ccccc2)cc1)c1ccco1 | 0% | -11% | 3% | -8% | -13% | 20µM*

Screens: PubChem, National Center for Advancing Translational Sciences (NCATS)
